Only some compounds are listed: those with a hit (about 3.2% of all), similar ones and a draw of the others.
SKN-1 block = suppressors of acrylamide-induced Pgst-4::GFP reporter in worms, primary screen, SKN-1 inhibitor project, whole organism, uHTS, GFP/RFP fluorescence ratio, strain VP596 | 360,000 tested, 0.49% active | AID 624304, 2012 | inhibition, % at 21.8 µM | C. elegans VP596 Pgst-4::GFP/RFP ratio, 24 h;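 active means interference check ratio from 0.5 to 1.5 plus GFP to RFP signal ratio inhibition reaching or exceeding a fixed threshold, cut at about 30% in these data, passing the limit was not always enough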
MEKK2mut PB1 HTS = MEK5 binding signal on mutant MEKK2 PB1, primary screen, biochemical, multiplex bead flow cytometry, Alexa488-MEK5. percent response, % at 10 µM. 290,000 tested, 0.35% active. Alexa488-MEK5 binding to MEKK2 mutant; in the data active means percent response above about 24%, passing the limit was not always enough
MEKK2 WT-MEK5 = modulators of MEK5 binding to wildtype MEKK2, primary screen, biochemical, multiplex bead flow cytometry, Alexa488-MEK5; binding response (% of control), % at 10 µM; AID 1531, 2009; Mitogen-activated protein kinase kinase kinase 2 (Homo sapiens), Q9Y2U5; Alexa488-MEK5 binding to MEKK2 WT; actives lie on both sides; 290,000 tested, 1.1% active; in the data active means binding response below about 67% or above about 130%
MEKK3 PB1 HTS = modulators of MEKK3-MEK5 PB1 binding, primary screen, biochemical, wildtype MEKK3, multiplex bead flow cytometry, Alexa488-MEK5; Mitogen-activated protein kinase kinase kinase 3 (Homo sapiens), Q99759; bead-based flow cytometry, Alexa488-MEK5 binding to MEKK3; actives lie on both sides; 0 = blocked by unlabeled MEK5, 100 = vehicle; binding response (% of control), % at 10 µM; 290,000 tested, 1.4% active; AID 1529, 2009;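 active means binding response more than 3 SD above or below the average of its plate-row segment, actives on both sides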;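 further: Alexa488 bead fluorescence after subtracting the streptavidin-only scavenger bead signal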
CendR NRP1 mod = modulators of CendR peptide binding to NRP-1, primary screen, biochemical, fluorescence polarization, uHTS; Neuropilin-1 (Homo sapiens), O14786; FAM-RPARPAR peptide binding to NRP-1; inhibition, % at 25 µM; 360,000 tested, 0.85% active; AID 602438, 2012;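 active means inhibition or corrected inhibition above about 18%, plus a signal ratio from 0.5 to 1.5, limit read from the data, passing the limit was not always enough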
Of the large screens only hits and unclear results are named; the others gave an inactive call; [ ] = dose if it differs, or a comment.

CCCc1cc2nnc(SCC(=O)N(C)C3CCCCC3)n2c(N)n1	SKN-1 block 43
Cc1ccc(C)c(N2CCN(C(c3ccc(N(C)C)cc3)c3nnnn3C(C)(C)C)CC2)c1 (stereo not drawn)	SKN-1 block 46
CCC(C(=O)NC(C)(C)C)n1c(-c2ccc3c(c2)OCO3)nc2ccccc21 (stereo not drawn)	none (no result: MEKK2mut PB1 HTS, MEKK2 WT-MEK5, MEKK3 PB1 HTS)
O=C1/C(=C/c2cccs2)SC(=S)N1CC(=O)N1CCCCC1CCO (stereo not drawn)	SKN-1 block 44
CN1CC(=O)N(CC(=O)Nc2ccc(OCc3ccccc3)cc2)C1=O	none (no result: MEKK2mut PB1 HTS, MEKK2 WT-MEK5, MEKK3 PB1 HTS)
COC(=O)CCc1c(C)[nH]c(C(=O)OCc2ccccc2)c1C	CendR NRP1 mod 20 (no result: MEKK2mut PB1 HTS, MEKK2 WT-MEK5, MEKK3 PB1 HTS)
Clc1ccc2c(N/N=C/c3ccccc3Br)ccnc2c1	MEKK3 PB1 HTS 70[inhibitor]
COCCCN1C(=O)C(CC(=O)NCC2CCCCC2)CC(C(=O)N(C)C)=C1C (stereo not drawn)	none (no result: MEKK2mut PB1 HTS, MEKK2 WT-MEK5, MEKK3 PB1 HTS)
COc1ccc(CN2CC(C(=O)NCCCN3CCCC(C)C3)CC2=O)cc1 (stereo not drawn)	none
O=C(Nc1cc(-c2ccccc2)nn1C1CCCCC1)c1ccc(Cl)cc1	none (no result: MEKK2mut PB1 HTS, MEKK2 WT-MEK5, MEKK3 PB1 HTS)
Cc1ccc(C(=O)NNc2c3ccccc3nc3ccccc23)cc1	none
C[C@@H]1CN([C@@H](C)CO)C(=O)CCCn2nncc2CO[C@H]1CN(C)C(=O)Nc1ccccc1F	none (no result: MEKK2mut PB1 HTS, MEKK2 WT-MEK5, MEKK3 PB1 HTS)
CCCc1cc(=O)[nH]c(SCC(=O)N(C)C2CCCCC2)n1	none (no result: MEKK2mut PB1 HTS, MEKK2 WT-MEK5, MEKK3 PB1 HTS)
COCCn1c(C)cc(/C=C(\C#N)C(=O)OCC(=O)Nc2ccc(S(N)(=O)=O)cc2)c1C	none (no result: MEKK2mut PB1 HTS, MEKK2 WT-MEK5, MEKK3 PB1 HTS)
CCCOc1ccc(N2C(=O)CC(N3CCN(CCN=CC4C(=O)CC(C)(C)CC4=O)CC3)C2=O)cc1 (stereo not drawn)	CendR NRP1 mod 25
COc1ccccc1C(O)c1ncc(-c2cccc3ccccc23)[nH]1 (stereo not drawn)	none (no result: MEKK2mut PB1 HTS, MEKK2 WT-MEK5, MEKK3 PB1 HTS)
CC(=O)c1cccc(NS(=O)(=O)c2ccc3c(c2)oc(=O)n3C)c1	SKN-1 block 36.8
Cc1ccccc1NS(=O)(=O)c1ccc2c(c1)CCC(=O)N2	none (no result: MEKK2mut PB1 HTS, MEKK2 WT-MEK5, MEKK3 PB1 HTS)
CCN(CC)CCNC(=O)c1ccc(NC(=O)c2cn(-c3ccc(F)cc3)nc2-c2cccc(OC)c2)cc1	MEKK2mut PB1 HTS 51.0, MEKK2 WT-MEK5 222.0
CC(C)CCn1c(N2CCCC2)nc2c1c(=O)[nH]c(=O)n2C	CendR NRP1 mod 24
O=C(NCc1ccco1)C1CC(c2c(Cl)cccc2Cl)=NO1 (stereo not drawn)	none
Nc1ccc2c(c1)sc1ccccc12	SKN-1 block 54.3
C=CCC1CCCCC1=C(C#N)c1ccccc1 (stereo not drawn)	SKN-1 block 46 (no result: MEKK2mut PB1 HTS, MEKK2 WT-MEK5, MEKK3 PB1 HTS)
COc1ccc([N+](=O)[O-])cc1NC(=O)CCNC(=O)Cn1ccc2ccccc2c1=O	CendR NRP1 mod 29.7
COc1cc(C(=O)N2CCN(C(=O)c3cc(-c4ccccc4)n[nH]3)CC2)cc(OC)c1OC	none
COc1cc(NS(=O)(=O)c2ccc(Br)s2)cc(OC)c1	MEKK2 WT-MEK5 -14
Cc1nc2sc(C(c3ccco3)N3CC(C)OC(C)C3)c(O)n2n1 (stereo not drawn)	CendR NRP1 mod 19 (no result: MEKK2mut PB1 HTS, MEKK2 WT-MEK5, MEKK3 PB1 HTS)
O=C(COC(=O)c1cccnc1Cl)c1ccccc1	none
O=C(CSc1ccc(-c2ccccc2)nn1)N1CCN(c2ccccc2)CC1	none
Oc1ccc(-c2nc3ncccn3c2Nc2ccc3c(c2)OCO3)cc1	CendR NRP1 mod 24
O=C(CSc1nc(O)c(C2CCCCC2)c(=O)[nH]1)NCC1CCCO1 (stereo not drawn)	SKN-1 block 31.2
Cc1cc(=O)n2nc(N3CCCC(C(=O)NCCCN4CC(C)CC(C)C4)C3)sc2n1 (stereo not drawn)	none
CS(=O)(=O)N1N=C(c2cccs2)CC1c1ccccc1 (stereo not drawn)	MEKK2 WT-MEK5 0.0
Cc1cc(C)nc(N/N=C/c2cccc(Cl)c2)n1	none
CCc1nc2ccc(C(=O)NCC3CCCCC3)cn2c1N(C)Cc1nccs1	none (no result: MEKK2mut PB1 HTS, MEKK2 WT-MEK5, MEKK3 PB1 HTS)
CCCn1nc(C(=O)Nc2nnc(CC)s2)c2ccccc2c1=O	MEKK2 WT-MEK5 -5.0
CCCCNC(=O)OCC(CC)NC(=O)OCC(C)C (stereo not drawn)	SKN-1 block 36.0
Cc1ccc(NS(=O)(=O)c2ccc(C(=O)NCc3cccnc3)cc2)cc1	CendR NRP1 mod 21
COC(=O)c1cc(C(=O)OC)n(Cc2ccc(Br)cc2)n1	CendR NRP1 mod 31.7
COC(CNC(=O)CCc1c(C)nc2c(c(C)nn2-c2ccc(C)cc2)c1C)OC	none
CN(Cc1ccc(F)cc1)C(=O)c1cccc(OC2CCN(C3CCCC3)CC2)c1	CendR NRP1 mod 26
CCN(Cc1ccccc1)C(=O)c1cccc(OC2CCN(C(=O)C3CC3)CC2)c1	none
COc1ccc(N2CCN(C(c3ccc4ncccc4c3)c3nnnn3C(C)C)CC2)cc1 (stereo not drawn)	none
C(=N\Nc1nc(-c2ccccc2)cs1)/c1ccco1	SKN-1 block 47
COc1ccc(-c2n[nH]nc2C2=CC(=O)CC(C)(C)C2)cc1	none (no result: MEKK2mut PB1 HTS, MEKK2 WT-MEK5, MEKK3 PB1 HTS)
O=C(CCCCCN1C(=O)c2ccccc2C1=O)Nc1ccccc1F	none
COc1ccc(S(=O)(=O)N2CCN(C)CC2)cn1	CendR NRP1 mod 22.4
COc1ccc(C(=O)/C=C/c2ccc(OC)c(CN3CCOCC3)c2)cc1	SKN-1 block 61
CC(=O)Nc1ccc(SC[C@H](Cc2ccccc2)N2CC[C@@H](C(C)(C)C)CCC2=O)cc1	CendR NRP1 mod 27.9 (no result: MEKK2mut PB1 HTS, MEKK2 WT-MEK5, MEKK3 PB1 HTS)
O=C(/C=C/c1ccco1)Nc1nc(-c2ccccc2)cs1	SKN-1 block 51
CN1CCN(C(=O)c2cc3c(s2)-c2ccccc2S(=O)(=O)C3)CC1	none
Cn1c(=O)[nH]c(=O)c2c1nc(N1CCOCC1)n2CCCSc1ncccn1	CendR NRP1 mod 22
CC1(C)CC2(C)CC(=O)C1C(C(=O)O)C2C(=O)O (stereo not drawn)	none (no result: MEKK2mut PB1 HTS, MEKK2 WT-MEK5, MEKK3 PB1 HTS)
CCCCc1cc(=O)oc2c(C)c(OCC(=O)N3C[C@H]4C[C@@H](C3)c3cccc(=O)n3C4)ccc12	none
CCCN(CC(=O)Nc1ccccc1C)C(=O)c1ccc(OCc2c(C)noc2C)cc1	none (no result: MEKK2mut PB1 HTS, MEKK2 WT-MEK5, MEKK3 PB1 HTS)
Cc1ccc(-c2csc(N/N=C/c3ccco3)n2)cc1	SKN-1 block 60
CC(=O)c1cccc(NC(=O)COc2ccccc2C(=O)c2cc(C#N)c(=O)n(C3CCCCC3)c2)c1	none
Cc1cccc(C)c1-n1nnnc1C1(C)CCC(=O)N1Cc1cccc(C(F)(F)F)c1 (stereo not drawn)	none (no result: MEKK2mut PB1 HTS, MEKK2 WT-MEK5, MEKK3 PB1 HTS)
